Gal4-VP16 FLuc – VP16 counterscreen qHTS for inhibitors of ROR gamma transcriptional activity; Drosophila S2 Gal4-VP16 UAS-luciferase, luminescence, 20 h; Potency, µM (doses to about 53.6 µM), inactives show at the top dose activity, negative = inhibition, hits mostly inhibitors; actives 3.5% (n = 310,000);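 also: Gal4-VP16 expression switched on by copper sulfate through the metallothionein promoter; nearly all actives have a fitted effect of over 50% in size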
DT40 TDP1 CPT – qHTS for Inhibitors of human tyrosyl-DNA phosphodiesterase 1 (TDP1): qHTS in cells in presence of CPT; chicken DT40 Tdp1-/-;hTDP1 cells + 20 nM CPT, ATP luminescence, 48 h; Potency, µM (titrated, usually from 46.2 µM), inactives show top-dose activity change, negative = growth inhibition, most hits filed as inhibitors; actives 12% (n = 420,000); also: nearly all actives have a fitted effect of over 55% in size
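Chicken DT40 Tdp1-/- cells stably complemented with human TDP1 were seeded at 400 cells/well in medium containing 20 nM camptothecin, exposed to pin-transferred compounds, and grown at 37 °C for at least 48 hr. Viability was read as ATP luminescence.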
TDP1 block – qHTS Assay for Inhibitors of Tyrosyl-DNA Phosphodiesterase (TDP1). Tyrosyl-DNA phosphodiesterase 1 (Homo sapiens), Q9NUW8. recombinant TDP1, AlphaScreen DNA substrate cleavage. Potency, µM (series often up to 130 µM), without a hit: at the highest dose activity change, negative = inhibition, most hits filed as inhibitors. actives 0.28% (n = 350,000). AID 485290, 2010; also: nearly all actives have a fitted effect of over 40% in size
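Compounds were preincubated with Tdp1 (1 nM final) for 15 min at room temperature before substrate (15 nM final) started a 5 min reaction; beads (10 ug/ml final) were then added for 10 min before AlphaScreen detection.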
DT40 TDP1 no CPT – qHTS for Inhibitors of human tyrosyl-DNA phosphodiesterase 1 (TDP1): qHTS in cells in absence of CPT; DT40 Tdp1-/- hTDP1 cells, no CPT, ATP luminescence, 48 h; Potency, µM (highest dose often 46.2 µM), inactives show top-dose activity change, negative = growth inhibition, hits mostly inhibitors; actives 15% (n = 420,000); AID 686978, 2013; also: nearly all actives have a fitted effect of over 55% in size
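Seeded 400 DT40-hTDP1 cells/well (vehicle DMSO, no 20 nM CPT); pinned compounds; ≥48 hr at 37 °C; CellTiter-Glo luminescence as viability measure.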
RORg inh – qHTS for inhibitors of ROR gamma transcriptional activity | Potency, µM (highest dose often 53.6 µM), for the others: at the highest dose activity change, negative = inhibition, actives largely listed as inhibitors | Drosophila S2 Gal4-RORgamma UAS-luciferase reporter, 20 h | AID 2551, 2010 | actives 5.4% (n = 310,000); also: nearly all actives have a fitted effect of over 60% in size
Target sequence (P51450 whole entry, looked up, the tested form may be a part): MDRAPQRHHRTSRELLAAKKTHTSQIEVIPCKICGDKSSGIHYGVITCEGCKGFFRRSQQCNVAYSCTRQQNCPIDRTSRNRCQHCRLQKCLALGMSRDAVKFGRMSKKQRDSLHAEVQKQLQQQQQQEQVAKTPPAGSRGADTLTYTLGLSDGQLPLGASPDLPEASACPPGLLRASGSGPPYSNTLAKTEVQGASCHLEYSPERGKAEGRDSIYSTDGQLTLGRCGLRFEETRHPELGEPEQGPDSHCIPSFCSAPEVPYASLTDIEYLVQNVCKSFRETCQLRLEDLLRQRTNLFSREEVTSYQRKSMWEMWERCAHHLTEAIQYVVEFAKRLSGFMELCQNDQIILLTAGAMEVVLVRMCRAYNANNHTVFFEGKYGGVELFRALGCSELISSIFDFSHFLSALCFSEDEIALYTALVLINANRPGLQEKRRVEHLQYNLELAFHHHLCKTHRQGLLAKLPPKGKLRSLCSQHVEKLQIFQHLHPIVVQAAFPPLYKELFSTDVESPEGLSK
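Using a luciferase readout, inhibitors were identified by reduced reporter activity in Drosophila cells coexpressing a copper-inducible Gal4–ROR gamma fusion and UAS-driven Photinus luciferase, incubated 20 hr after 700 uM copper sulfate.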
Numbers without * were called inactive; ? = inconclusive; . = no result given; [ ] = dose if it differs, or a comment. Only some compounds are listed: those with a hit (about 19% of all), similar ones and a draw of the others. Calls follow the shape of the dose curve; as a rule, active = well fitted curve in the direction sought with a large enough effect; inconclusive = small, poorly fitted or top-dose-only effect, or another doubt; inactive = no such curve, though single readings can be large; an effect the other way counts as inactive or inconclusive. % is scaled to controls: 0 for no effect and ±100 for the full control effect; potency is read from the fitted curve at half-maximal effect.

SMILES	Gal4-VP16 FLuc	DT40 TDP1 CPT	TDP1 block	DT40 TDP1 no CPT	RORg inh
C=C(C)C(O)/C=C/c1ccccc1OC (stereo not given)	0.0%[10 µM]	.	4.8%[21 µM]	.	7.7%[10 µM]
Oc1ccc(Br)cc1C1C=C(c2ccc3c(c2)OCO3)NC(c2ccc(F)c(Br)c2)N1 (stereo not given)	.	.	0.6%	.	.
CC(=O)Nc1ccc(-c2ccnc3c2CC(C(=O)Nc2ccccc2)O3)cc1 (stereo not given)	.	4.61µM*	.	5.8µM*	.
Cc1ccc(F)cc1NC(=O)c1ccc(OCC2CCCO2)cc1 (stereo not given)	.	-17.3%	-2.7%	3.1%	.
COc1ccc(S(=O)(=O)c2cn(Cc3ccccc3)c3ccc(OC)cc3c2=O)cc1	.	11.6µM*	3.8%	25.9µM*	.
COc1ccccc1-c1cc(C(F)(F)F)nc(S(=O)(=O)CCCC(=O)N2CCOCC2)n1	7.08µM*	2.59µM*	9.3%	2.31µM*	5.62µM*
O=C1COc2ccccc2C(c2nc3ccccc3[nH]2)N1Cc1ccccc1 (stereo not given)	.	?	.	16.4µM*	.
O=S(=O)(Nc1cccc(CCc2ccccn2)c1)c1ccc(Cl)cc1	-1.0%	?	6.8%	?	?
Cc1c(Cl)cccc1NC(=O)NCCOCCn1c(=O)oc2ccccc21	.	8.2µM*	-2.3%	7.31µM*	.
COc1cccc(CNC(=O)CCC2CCCN(Cc3ccc4c(c3)CCO4)C2)c1 (stereo not given)	1.5%	-4.2%	.	-6.3%	-8.9%
c1ccc(NCc2nc(-c3ccccc3)no2)cc1	-3.0%	4.7%	-2.3%	-18.1%	?
COc1ccc(NC(=S)N(CCC(C)C)C2CCN(C(C)C)CC2)cc1Cl	-1.1%	-15.8%	.	?	-14.1%
c1ccc(C2CC(c3cccs3)=NN2c2ccccc2)cc1 (stereo not given)	7.0%	-1.7%	.	8.2%	-29.5%
O=C(CCN1CCN(c2ccccc2F)CC1)c1ccc(Br)cc1	?	2.59µM*	3.1%	2.91µM*	?
Cc1ccc(Nc2c(-c3ccc(N4CCOCC4)cc3)nc3c(C)cccn23)cc1	.	16.4µM*	8.8%	14.6µM*	.
Cn1c(N)c(C(=O)Nc2ccc(-c3ccccc3)cc2)sc1=S	-2.3%	23.1µM*	1.4%	20.6µM*	2.6%
Cc1ccc(NC(=O)c2ccc(Cl)c(NC(=O)c3cccs3)c2)cc1	?	?	1.6%	?	33.5%
COc1ccccc1NC(=O)Nc1nc(CC(=O)NCc2cccnc2)cs1	.	?	4.1%	-14.1%	.
COc1ccccc1-n1cnc2cc(C(=O)N3CCOCC3)ccc21	-13.9%	2.0%	0.7%	23.5%	14.1%
CC(C)c1ccc(NC(=O)c2cnn3c(C(F)F)cc(-c4ccccc4)nc23)cc1	.	?	-1.1%	?	.
O=C(CN1CCN(c2ccc(O)cc2)CC1)N(C1CC1)C1CCS(=O)(=O)C1 (stereo not given)	.	-11.4%	-0.6%[56.1 µM]	-28.6%	.
O=C(Nc1ccccc1F)Nc1cccc2ccc(O)cc12	4.8%	16.4µM*	.	16.4µM*	4.9%
CCN(c1ccccc1)S(=O)(=O)c1ccc(OC)c(NS(=O)(=O)c2cccs2)c1	-3.3%	-3.0%	-13.3%	0.2%	-4.0%
CC(=O)C[C@H](O)CC(=O)[C@H]1OC(=O)[C@@H](C)C/C=C\Cc2ccccc21	.	-7.0%	0.4%	1.2%	.
CN(C)c1ccc(C=c2c3ccccc3n3c2c2c([n+]3C)CCCC2)cc1	.	0.411µM*	.	0.326µM*	.
COc1cc(NC(=S)NC(=O)c2cc(C)cc(C)c2)ccc1NC(=O)c1cccs1	1.78µM*	?	0.0%	?	2µM*
COc1ccccc1OCC(=O)N(Cc1ccc(Cl)cc1)CC1CCCO1 (stereo not given)	.	?	4.7%	?	.
COc1ccc(OC)c(/C=C/C(=O)N2C(=O)c3cccc(N)c3C2=O)c1	?	4.61µM*	-6.7%	5.17µM*	?
CSc1ncccc1C(=O)NCc1ccc(C)cc1	-3.8%	-11.2%	-2.2%	-12.5%	1.8%

Screens as filed in PubChem BioAssay.
